Assay [1] can be described thus: qHTS assay to identify small molecule antagonists of the estrogen related receptor (ERR) signaling pathway - cell viability counter screen (AID 1224818). Further: series mostly up to about 46 µM. A digest of the protocol: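 Cytotoxicity counter screen: fluorescence from CellTiter-Fluor, added after 17.5 h compound exposure at 37 C and read 30 min later. ERR cell line seeded at 2,000 cells/well, preincubated 6 h before dosing.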
A general note: In qHTS, concentration-response curves come from the screen itself.

Assay [2] is described as follows: qHTS assay to identify small molecule antagonists of the estrogen related receptor (ERR) signaling pathway (AID 1224819; further: series mostly up to about 46 µM; nearly all actives have a fitted effect of over 50% in size). The gist of the method:
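LOPAC library screened for antagonism as reduced One-Glo luminescence in ERR reporter cells (2,000/well). Compounds were added after 6 h pre-incubation and left 18 h at 37C; reading followed a 30 min room-temperature reagent step.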

A short description of assay [3]: qHTS assay to identify small molecule agonists of the estrogen related receptor (ERR) signaling pathway (AID 1224820). The gist of the method:
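After 6 h plating (2,000 cells/well) and 18 h compound treatment at 37 C, ERR cells were lysed with One-Glo and luminescence read after 30 min at room temperature.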

Assay [4] concerns estrogen-related receptor alpha (ERRalpha) with PGC-1alpha coactivator, human. Put plainly: qHTS assay to identify small molecule antagonists of the estrogen related receptor signaling pathway with the pleiotropic PPARgamma coactivator (PGC) (AID 1224821; calls by dose curve;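 further: series mostly up to about 46 µM; lower luminescence signal means antagonism of PGC/ERR signalling; nearly all actives have a fitted effect of over 50% in size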). The gist of the method:
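Luminescence from One-Glo luciferase reagent (30 min, room temperature) measured after 18 h compound treatment at 37 °C. Cells carry the PGC/ERR reporter and were seeded 6 h prior to dosing.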

A short description of assay [5]: qHTS assay to identify small molecule antagonists of the estrogen related receptor signaling pathway with the pleiotropic PPARgamma coactivator (PGC) cell viability counter screen (AID 1224822; further: series mostly up to about 46 µM). A digest of the protocol:
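Viability counter-screen read by fluorescence intensity after 30 min with CellTiter-Fluor at 37 C; PGC/ERR reporter cells were exposed to compounds for 17.5 h at 37 C following a 6 h preincubation.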

Assay [6] can be described thus: qHTS assay to identify small molecule agonists of the estrogen related receptor signaling pathway with the pleiotropic PPARgamma coactivator (PGC) (AID 1224823). The gist of the method:
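Luminescence from One-Glo reagent (30 min, room temperature) was read after 18 h compound treatment at 37 C of PGC/ERR cells plated 6 h beforehand; compounds delivered in DMSO by pin tool.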

The target of another assay is Aromatase (Homo sapiens) (UniProt P11511). Put plainly: qHTS assay to identify aromatase inhibitors (AID 743083). Further: nearly all actives have a fitted effect of over 55% in size. Further: potency means the concentration at half of the fitted maximal effect.
Chain of Aromatase (Homo sapiens) (P11511 whole entry, looked up): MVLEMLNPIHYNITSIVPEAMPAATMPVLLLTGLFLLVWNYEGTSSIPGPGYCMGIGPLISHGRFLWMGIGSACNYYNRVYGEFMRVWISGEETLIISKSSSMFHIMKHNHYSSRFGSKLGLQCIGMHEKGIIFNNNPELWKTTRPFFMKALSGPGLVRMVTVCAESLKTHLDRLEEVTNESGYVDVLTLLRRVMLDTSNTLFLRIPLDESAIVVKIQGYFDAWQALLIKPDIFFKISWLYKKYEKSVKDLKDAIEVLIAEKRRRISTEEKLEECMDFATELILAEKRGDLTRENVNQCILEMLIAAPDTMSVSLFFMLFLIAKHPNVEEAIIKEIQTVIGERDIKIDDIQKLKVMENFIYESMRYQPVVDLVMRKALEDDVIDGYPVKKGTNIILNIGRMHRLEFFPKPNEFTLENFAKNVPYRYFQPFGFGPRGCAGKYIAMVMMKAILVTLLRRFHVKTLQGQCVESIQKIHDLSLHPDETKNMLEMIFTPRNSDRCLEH
Assay [7] concerns the target Aryl hydrocarbon receptor (Homo sapiens) (UniProt P35869). Briefly: qHTS assay to identify small molecule that activate the aryl hydrocarbon receptor (AhR) signaling pathway (AID 743085).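 Further: HG2L7.5c1 human HepG2 liver cells with stably integrated DRE-driven firefly reporter; series mostly up to about 70 µM; nearly all actives have a fitted effect of over 15% in size.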 The gist of the method: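 Cell line HG2L7.5c1 (human hepatoma, 20× DRE-luc). Plated, 5 h 37C, compound/DMSO added, 24 h 37C. CellTiter-Fluor 30 min 37C → fluorescence; then ONE-Glo 30 min RT → luminescence.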

Assay [8] in a line: Caspase-3/7 induction in HepG2 cells by small molecules, qHTS assay (AID 1346978). Further: nearly all actives have a fitted effect of over 15% in size. A digest of the protocol:
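Wild-type HepG2 cells, 2,000/well, settled 5 hr at 37 C and 5% CO2, then compound-treated for 17 hr; caspase-3/7 activity read by luminescent Caspase-Glo 3/7 after 30 min at room temperature.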

Assay [9] addresses Acetylcholinesterase (Homo sapiens) (UniProt P22303). Briefly: Acetylcholinesterase (AChE) small molecule antagonists: colormetric cell-based qHTS assay (AID 1347395; calls by dose curve; further: nearly all actives have a fitted effect of over 30% in size). A digest of the protocol:
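Colorimetric read-out: DTNB detects thiocholine released when cellular AChE in SH-SY5Y cells hydrolyses acetylthiocholine. Cells attached overnight, received compound for 30 min at 37 C, then substrate mix for 90 min at 37 C.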

Assay [10] has the same target. Put plainly: Acetylcholinesterase (AChE) small molecule antagonists: enzyme-based qHTS assay (AID 1347397; calls by dose curve; further: nearly all actives have a fitted effect of over 55% in size). Particulars: Potency: AChE enzyme activity inhibition; outcome: AChE enzyme activity inhibition. A digest of the protocol:
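In this quantitative HTS, compounds from the Tox21 10K collection were preincubated 30 min at ambient temperature with recombinant human AChE dispensed at 50 mU/mL. Hydrolysis of acetylthiocholine was then followed for 10 min by DTNB colour development.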

For assay [11] the target is unchanged. Put plainly: Acetylcholinesterase (AChE) small molecule antagonists: fluorescence cell-based qHTS assay (AID 1347398; calls by dose curve; further: nearly all actives have a fitted effect of over 50% in size). To be noted: Potency: AChE activity; outcome: AChE activity. The gist of the method:
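Cells (SH-SY5Y) attached overnight, were dosed with compound or DMSO vehicle for 30 min at 37 C, and then incubated 40 min at room temperature with acetylthiocholine and Thiolite Green; green fluorescence indexed AChE activity.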

The target is the same in assay [12]. Briefly: Acetylcholinesterase (AChE) small molecule antagonists: enzyme-based qHTS assay with human liver microsomes (AID 1347399; calls by dose curve; further: nearly all actives have a fitted effect of over 60% in size). To be noted: Potency: qHTS inhibition; outcome: qHTS inhibition. The gist of the method:
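Recombinant human AChE (50 mU/mL in the enzyme mix) and human liver microsomes (0.25 mg/mL final) were preincubated with compound and NADPH (0.25 mg/mL final) for 30 min at 37 C. Acetylthiocholine/DTNB was then added; thiocholine was read colorimetrically after 10 min at room temperature.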

A short description of assay [13]: qHTS assay to identify small molecule agonists of H2AX (AID 1224845; active means well fitted activation curve with a large enough effect in the signal ratio in the repeat runs, not every such curve was filed as active; the % refers to the signal ratio). A digest of the protocol:
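Wild-type CHO-K1 cells, plated overnight, exposed 3hr at 37C to 15 concentrations (0.76% DMSO final). Lysed, then HTRF anti-pH2AX (S139) cryptate and anti-H2AX-d2 antibodies, 24 hr room temperature; 665/620 nm emission read.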

Assay [14] is described as follows: A CellTox Green Cytotoxicity Assay to monitor cytotoxicity in HEK293 cells - 0 hour (AID 1224869). Further: nearly all actives have a fitted effect of over 50% in size. A digest of the protocol:
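Fluorescence from a DNA-binding dye excluded by viable cells was measured repeatedly in the same HEK293 wells (600 cells/well) during continuous compound exposure at 37 C. Each assay gives one read point: 0, 8, 16, 24, 32 or 40 h.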

Assay [15] can be described thus: A CellTox Green Cytotoxicity Assay to monitor cytotoxicity in HepG2 cells - 0 hour (AID 1224882). Further: nearly all actives have a fitted effect of over 35% in size. The gist of the method: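 Real-time cytotoxicity: fluorescence of a cell-impermeant cyanine dye binding DNA of dead HepG2 cells, measured repeatedly (0–40 h) during compound exposure at 37 C. Cells seeded 600/well with reagent, dosed after 5 h.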
A short description of assay [16]: qHTS assay to identify small molecule antagonists of the estrogen receptor alpha (ER-alpha) signaling pathway using the BG1 cell line in the presence of 0.1 nM 17-beta-estradiol - cell viability counter screen (AID 1259241). Further: nearly all actives have a fitted effect of over 40% in size. The gist of the method: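 VM7Luc4E2, 4,000 cells/well, phenol red-free medium + 10% charcoal-stripped FBS; 24 hr plating; cpd + 0.1 nM E2 final, 22 hr 37C/5% CO2; CellTiter-Fluor 30 min, fluorescence.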

Assay [17] is described as follows: qHTS assay to identify small molecule HDAC inhibitors (AID 1259364). Further: top concentration of the series differs between compounds; nearly all actives have a fitted effect of over 45% in size. The gist of the method:
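Luminescence read after 30 min room-temperature HDAC-Glo incubation measures cellular class I/II HDAC activity. Compounds were applied for 2 hr at 37 C to HCT-116 wild-type cells seeded the day before.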

Assay [18] in a line: Caspase-3/7 induction in CHO-K1 cells by small molecules, qHTS assay (AID 1346980). Further: nearly all actives have a fitted effect of over 15% in size. The gist of the method:
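Wild-type CHO-K1 cells exposed to compounds for 17hr at 37 C, 5% CO2. Caspase-3/7 activity then measured by Caspase-Glo 3/7 luminescence after 30min at room temperature.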

Assay [19] has as its target Cytochrome P450 1A2 (Homo sapiens) (UniProt P05177). Put plainly: Cytochrome P450 Family 1 Subfamily A Member 2 (CYP1A2) small molecule antagonists: luciferase reporter qHTS assay (AID 1671199). The gist of the method: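 Luminescence from luciferin formed by CYP1A2 from a proluciferin substrate, read 20 min after detection reagent. Compound was pre-incubated 10 min with enzyme-substrate, and reaction started with NADPH regeneration solution for 1 h at room temperature; furafylline control.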
A general note: In a reporter assay the amount or activity of a reporter protein is the signal.

Results filed as inconclusive are left out. Calls of active or inactive are those of the source. Unless noted, the call rests on the fitted dose curve; in most records, active means well fitted curve in the direction sought with a large enough effect in the repeat runs; inconclusive means weak or mixed curves; inactive means no such curve, though single readings can be large; an effect the other way counts as inactive or inconclusive.

Chain of Acetylcholinesterase (Homo sapiens) (P22303 whole entry, looked up): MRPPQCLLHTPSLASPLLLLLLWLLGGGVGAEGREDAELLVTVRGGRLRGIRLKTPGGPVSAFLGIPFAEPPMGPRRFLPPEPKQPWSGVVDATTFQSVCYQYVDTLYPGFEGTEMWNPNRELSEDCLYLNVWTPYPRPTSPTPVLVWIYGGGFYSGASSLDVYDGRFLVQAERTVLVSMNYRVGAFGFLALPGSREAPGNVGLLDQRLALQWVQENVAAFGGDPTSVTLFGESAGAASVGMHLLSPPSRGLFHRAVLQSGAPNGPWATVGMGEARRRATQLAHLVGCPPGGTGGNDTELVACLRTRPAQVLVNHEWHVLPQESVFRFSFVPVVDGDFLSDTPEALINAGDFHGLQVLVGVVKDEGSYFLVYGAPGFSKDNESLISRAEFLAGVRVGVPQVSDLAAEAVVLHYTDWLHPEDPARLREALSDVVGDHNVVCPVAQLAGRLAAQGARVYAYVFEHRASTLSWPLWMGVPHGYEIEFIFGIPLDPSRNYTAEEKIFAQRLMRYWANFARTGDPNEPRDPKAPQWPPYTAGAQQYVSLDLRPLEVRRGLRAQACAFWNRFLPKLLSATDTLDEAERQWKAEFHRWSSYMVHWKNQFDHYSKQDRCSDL
Chain of Aryl hydrocarbon receptor (Homo sapiens) (P35869 whole entry, looked up): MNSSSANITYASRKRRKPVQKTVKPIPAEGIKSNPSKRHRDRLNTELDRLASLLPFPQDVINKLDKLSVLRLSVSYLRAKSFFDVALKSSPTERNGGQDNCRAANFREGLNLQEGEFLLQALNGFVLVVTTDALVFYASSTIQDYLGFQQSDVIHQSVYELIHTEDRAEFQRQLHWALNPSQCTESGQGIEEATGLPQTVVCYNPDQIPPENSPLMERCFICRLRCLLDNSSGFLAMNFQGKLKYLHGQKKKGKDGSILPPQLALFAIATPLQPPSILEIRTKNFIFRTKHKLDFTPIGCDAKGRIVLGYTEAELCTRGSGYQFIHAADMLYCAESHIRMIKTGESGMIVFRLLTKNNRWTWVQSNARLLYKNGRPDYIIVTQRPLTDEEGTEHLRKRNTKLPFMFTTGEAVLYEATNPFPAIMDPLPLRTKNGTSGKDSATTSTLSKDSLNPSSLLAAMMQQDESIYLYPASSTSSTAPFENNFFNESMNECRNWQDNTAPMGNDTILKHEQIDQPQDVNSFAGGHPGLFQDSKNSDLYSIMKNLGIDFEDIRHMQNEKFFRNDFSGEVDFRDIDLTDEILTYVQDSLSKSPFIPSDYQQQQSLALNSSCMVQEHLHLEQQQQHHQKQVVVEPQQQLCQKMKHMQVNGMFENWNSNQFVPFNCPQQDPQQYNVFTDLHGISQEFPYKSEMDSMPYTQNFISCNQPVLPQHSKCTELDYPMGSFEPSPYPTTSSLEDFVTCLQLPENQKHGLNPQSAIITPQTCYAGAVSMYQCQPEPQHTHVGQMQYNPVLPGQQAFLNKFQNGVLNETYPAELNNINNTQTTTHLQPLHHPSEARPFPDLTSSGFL
Chain of Cytochrome P450 1A2 (Homo sapiens) (P05177 whole entry, looked up): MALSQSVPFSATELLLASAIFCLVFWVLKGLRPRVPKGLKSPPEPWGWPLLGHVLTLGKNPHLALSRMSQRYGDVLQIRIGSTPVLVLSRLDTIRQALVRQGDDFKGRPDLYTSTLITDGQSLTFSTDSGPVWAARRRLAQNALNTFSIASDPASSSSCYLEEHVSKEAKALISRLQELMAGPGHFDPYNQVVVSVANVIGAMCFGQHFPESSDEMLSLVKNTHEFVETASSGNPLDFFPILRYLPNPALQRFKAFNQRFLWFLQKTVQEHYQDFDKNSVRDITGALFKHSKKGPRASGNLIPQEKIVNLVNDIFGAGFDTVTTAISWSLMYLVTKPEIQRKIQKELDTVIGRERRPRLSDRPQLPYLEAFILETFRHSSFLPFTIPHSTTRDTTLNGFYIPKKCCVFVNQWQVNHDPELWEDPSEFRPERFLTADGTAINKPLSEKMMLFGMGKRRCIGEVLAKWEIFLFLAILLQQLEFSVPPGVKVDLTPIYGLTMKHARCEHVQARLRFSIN

Consider `NCCc1c[nH]c2ccc(C(N)=O)cc12`, for which the Potency result in assay [1], in assay [2], in [3], in assay [4], in assay [5] and in [6] was “inactive” each time.
With `CCCCC(CC)COC(=O)CCCCC(=O)OCC(CC)CCCC` (configuration not stated), the Potency result (with Aromatase (Homo sapiens); in assay [7]; in assay [8]; in assay [9]; in assay [10]; in [11]) was “inactive” throughout. The Potency entry in assay [12] was “inactive”.
For the compound `CC(CCl)OP(=O)(OC(C)CCl)OC(C)CCl` (configuration not stated), the Potency entry (in the assay with Aromatase (Homo sapiens); in assay [7]; in assay [9]; in [10]; in [11]; in assay [12]) was “inactive” in each case.
As for `CC(CCl)OC(C)CCl` (configuration not stated), the Potency entry (with Aromatase (Homo sapiens); in assay [9]; in [10]; in assay [11]; in assay [12]) was “inactive” throughout.
`Cc1c(N)cccc1[N+](=O)[O-]`: the Potency entry (with Aromatase (Homo sapiens); in [9]; in assay [10]; in assay [12]) was “inactive” throughout.
For `OCC(CBr)(CBr)CBr`, the Potency result (with Aromatase (Homo sapiens); in assay [13]; in assay [8]; in assay [9]; in assay [10]; in assay [11]) was “inactive” in each case. Further, the Potency result in assay [12] is “inactive”.
Regarding `Clc1ccccc1-c1ccccc1Cl`, the Potency in the assay with Aromatase (Homo sapiens) was 78.1 µM (active). Moreover, the Potency entry in assay [7], in assay [14], in [15], in assay [16], in assay [8] and in assay [9] was “inactive” each time. The Potency entry in assay [10], in assay [11], in assay [12] and in assay [19] was “inactive” in each case. The compound was called inactive in [17] and in assay [18].
Take `Nc1ncnc2c1ncn2[C@@H]1O[C@H](COP(=O)(O)CP(=O)(O)OP(=O)(O)O)C(O)[C@H]1O` (some centres not stated): the Potency entry in assay [1], in assay [2], in [3], in [4], in assay [5] and in [6] was “inactive” throughout.
As to `CN1C2CCC1CC(OC(c1ccccc1)c1ccccc1N)C2` (configuration not stated), the Potency entry in assay [1], in [2], in [3], in assay [4], in assay [5] and in assay [6] was “inactive” in each case.
Turning to `N[C@@H](Cn1oc(=O)[nH]c1=O)C(=O)O`, the Potency entry in assay [1], in [2], in assay [3], in [4], in assay [5] and in [6] was “inactive” in each case.
In the case of `OCc1cnc[nH]1`, the Potency entry in assay [1], in assay [2], in [3], in assay [4], in [5] and in assay [6] was “inactive” in each case.
For `C[N+](C)(C)CC#CCOC(=O)Nc1cccc(Cl)c1`, the Potency result in [1], in [2], in assay [3], in [4], in [5] and in assay [6] was “inactive” each time.
Regarding `CCCn1c(=O)c2[nH]c(C3CCCC3)nc2n(CCCOC(=O)c2ccc(S(=O)(=O)F)cc2)c1=O`, the Potency result in assay [1], in assay [2], in [3], in [4], in assay [5] and in assay [6] was “inactive” each time.
As to `NC(=O)c1cc(N2CC2)c([N+](=O)[O-])cc1[N+](=O)[O-]`, the Potency result in assay [1], in assay [2], in assay [3], in assay [4], in assay [5] and in assay [6] was “inactive” in each case.
With `CCCN(CCC)C1CCc2cccc(O)c2C1` (configuration not stated), the Potency result in [1], in assay [2], in assay [3], in assay [4], in assay [5] and in [6] was “inactive” in each case.
With `C[C@@H](N)Cc1cnc[nH]1`, the Potency entry in [1], in assay [2], in assay [3], in assay [4], in assay [5] and in assay [6] was “inactive” in each case.
